Laboratory results taken from PubChem BioAssay (NCATS).
Results filed as inconclusive are left out. Where a call stands in place of a potency, no number is given. Unmarked numbers belong to inactive results. The source made the active and inactive calls. Calls follow the shape of the dose curve; as a rule, active = well fitted curve in the direction sought with a large enough effect; inconclusive = small, poorly fitted or top-dose-only effect, or another doubt; inactive = no such curve, though single readings can be large; an effect the other way counts as inactive or inconclusive.

What was measured:
[1] = molecular target: Rap guanine nucleotide exchange factor 3 (Homo sapiens) (UniProt O95398); experiment: Confirmatory qHTS for antagonist of cAMP-regulated guanine nucleotide exchange factor 3 (EPAC1) (AID 1645880); details: EPAC1 Rap1B-BODIPY-GDP exchange, fluorescence; activity, negative = inhibition: at 115 µM (top of the series); also: nearly all actives have a fitted effect of over 55% in size; also: potency is read from the fitted curve at half-maximal effect
Sequence of Rap guanine nucleotide exchange factor 3 (Homo sapiens) (O95398 whole entry, looked up): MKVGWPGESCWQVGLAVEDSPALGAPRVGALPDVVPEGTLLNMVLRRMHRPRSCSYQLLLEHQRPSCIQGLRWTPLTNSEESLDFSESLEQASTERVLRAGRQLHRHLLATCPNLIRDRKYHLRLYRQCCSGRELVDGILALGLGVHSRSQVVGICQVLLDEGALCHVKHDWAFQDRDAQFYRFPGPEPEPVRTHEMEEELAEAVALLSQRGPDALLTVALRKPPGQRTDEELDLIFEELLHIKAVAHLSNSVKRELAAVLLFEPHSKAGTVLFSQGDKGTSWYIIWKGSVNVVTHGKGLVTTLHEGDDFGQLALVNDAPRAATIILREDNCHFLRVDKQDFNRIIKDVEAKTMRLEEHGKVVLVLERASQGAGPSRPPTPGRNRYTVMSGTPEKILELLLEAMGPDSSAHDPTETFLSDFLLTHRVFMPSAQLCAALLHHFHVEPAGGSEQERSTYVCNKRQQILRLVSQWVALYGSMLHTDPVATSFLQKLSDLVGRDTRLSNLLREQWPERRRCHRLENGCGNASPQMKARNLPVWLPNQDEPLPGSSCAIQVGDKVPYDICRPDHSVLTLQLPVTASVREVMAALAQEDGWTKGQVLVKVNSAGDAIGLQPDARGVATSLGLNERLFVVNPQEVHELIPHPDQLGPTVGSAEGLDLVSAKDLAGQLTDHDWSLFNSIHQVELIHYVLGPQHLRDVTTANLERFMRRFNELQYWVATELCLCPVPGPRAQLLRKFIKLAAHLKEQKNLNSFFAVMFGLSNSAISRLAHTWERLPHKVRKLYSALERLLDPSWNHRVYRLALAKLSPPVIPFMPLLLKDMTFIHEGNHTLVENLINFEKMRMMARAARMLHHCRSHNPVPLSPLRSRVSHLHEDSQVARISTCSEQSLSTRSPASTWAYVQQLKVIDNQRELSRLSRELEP
Outline: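 Nucleotide exchange uses 100 nM EPAC1, 250 nM RAP1B-BODIPY-GDP and 50 uM GDP, with compounds in a concentration-titration series. After 5 min at room temperature, fluorescence (480 nm ex/540 nm em) is read every 5 min for 30 min. Data are normalized to control ATA and DMSO.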

[2] = molecular target: Rap guanine nucleotide exchange factor 3 (Homo sapiens) (UniProt O95398); experiment: Confirmatory qHTS for agonist of cAMP-regulated guanine nucleotide exchange factor 3 (EPAC1) (AID 1645881);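 also: EPAC1 catalysed release of BODIPY-GDP from Rap1B seen as fluorescence loss; nearly all actives have a fitted effect of over 75% in size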
[3] = molecular target: Rap guanine nucleotide exchange factor 4 (Homo sapiens) (UniProt Q8WZA2); experiment: Confirmatory qHTS for agonist of cAMP-regulated guanine nucleotide exchange factor 4 (EPAC2) (AID 1645884);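 also: nucleotide exchange releases bodipy-GDP from Rap1 and this lowers its fluorescence; nearly all actives have a fitted effect of over 65% in size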
Sequence of Rap guanine nucleotide exchange factor 4 (Homo sapiens) (Q8WZA2 whole entry, looked up): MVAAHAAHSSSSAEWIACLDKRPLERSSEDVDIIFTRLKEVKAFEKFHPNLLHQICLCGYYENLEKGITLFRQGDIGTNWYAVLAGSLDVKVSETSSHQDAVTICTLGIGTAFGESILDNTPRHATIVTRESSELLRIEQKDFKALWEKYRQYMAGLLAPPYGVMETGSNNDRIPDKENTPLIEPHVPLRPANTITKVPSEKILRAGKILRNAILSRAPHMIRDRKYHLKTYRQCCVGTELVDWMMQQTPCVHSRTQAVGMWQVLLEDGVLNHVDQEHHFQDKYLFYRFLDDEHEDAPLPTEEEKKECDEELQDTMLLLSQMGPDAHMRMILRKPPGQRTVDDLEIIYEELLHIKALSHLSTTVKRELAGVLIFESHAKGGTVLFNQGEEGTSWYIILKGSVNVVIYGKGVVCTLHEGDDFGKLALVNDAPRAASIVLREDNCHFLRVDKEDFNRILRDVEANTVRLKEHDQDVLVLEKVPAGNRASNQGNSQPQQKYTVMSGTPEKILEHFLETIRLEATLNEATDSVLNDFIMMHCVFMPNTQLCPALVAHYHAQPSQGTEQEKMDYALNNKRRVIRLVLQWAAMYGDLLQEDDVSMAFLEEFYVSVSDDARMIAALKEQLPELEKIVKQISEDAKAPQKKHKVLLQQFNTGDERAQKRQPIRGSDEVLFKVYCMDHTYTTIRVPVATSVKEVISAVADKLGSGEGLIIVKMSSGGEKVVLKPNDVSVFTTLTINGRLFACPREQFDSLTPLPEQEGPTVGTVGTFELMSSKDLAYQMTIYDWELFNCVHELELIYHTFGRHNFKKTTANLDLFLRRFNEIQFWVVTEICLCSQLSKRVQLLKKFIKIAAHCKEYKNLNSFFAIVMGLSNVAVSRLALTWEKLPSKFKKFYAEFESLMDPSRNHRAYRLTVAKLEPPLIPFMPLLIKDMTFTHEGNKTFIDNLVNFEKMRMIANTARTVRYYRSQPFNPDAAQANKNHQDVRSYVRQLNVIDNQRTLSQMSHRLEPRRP

[4] = molecular target: Rap guanine nucleotide exchange factor 4 (Homo sapiens) (UniProt Q8WZA2); experiment: Confirmatory qHTS for antagonist of cAMP-regulated guanine nucleotide exchange factor 4 (EPAC2) (AID 1645885); also: nearly all actives have a fitted effect of over 25% in size
[5] = molecular target: Rap guanine nucleotide exchange factor 3 (Homo sapiens) (UniProt O95398); experiment: Counterscreen qHTS for antagonist of cAMP-regulated guanine nucleotide exchange factor 3 (EPAC1) (AID 1645888);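 also: fluorescence loss as bound BODIPY-GDP is released from Rap1B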
Outline: (§1)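 Measured: fluorescence of BODIPY-GDP bound to Rap1B, which falls as exchange proceeds. Conditions include 50 uM competing GDP, 5 and 30 min reads, and a later cAMP challenge for antagonist detection.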

[6] = molecular target: Rap guanine nucleotide exchange factor 3 (Homo sapiens) (UniProt O95398); experiment: Counterscreen qHTS for agonist of cAMP-regulated guanine nucleotide exchange factor 3 (EPAC1) (AID 1645889); also: nearly all actives have a fitted effect of over 40% in size; also: potency is read from the fitted curve at half-maximal effect
Outline: as §1

Structure (SMILES) | Potency [1] | Potency [2] | Potency [3] | Potency [4] | Potency [5] | Potency [6] | activation [3] | activity change, negative = inhibition [5] | activation [6]
CC(=O)Nc1c(C)nn(-c2ccccc2)c1N1CCC(C(=O)NCc2cccc(F)c2)CC1 | inactive | inactive | inactive | inactive | inactive | inactive |  |  | 
COc1ccc(OC)c(NS(=O)(=O)c2cc3c4c(c2)CCN4C(=O)CC3)c1 | inactive | inactive | inactive | inactive | inactive | inactive |  |  | 
COc1cccc(/C=N/NC(=O)c2cc3cc([N+](=O)[O-])ccc3s2)c1O | 35.5 µM (active) | inactive |  | inactive |  |  | 10.9% [at 17.1 µM, percent relative to cAMP agonist control] | -2.63% [at 30.8 µM] | 26.8% [at 30.8 µM]
Cc1ccc(-c2c3c(=O)n(C)c(=O)n(C)c3c3c(C(F)(F)F)nc4ccccc4n23)cc1 | inactive | inactive | inactive | inactive | inactive | inactive |  |  | 
Cc1onc(-c2c(Cl)cccc2Cl)c1COC(=O)c1ccc(Cl)cc1 | inactive | inactive | inactive | inactive | inactive | inactive |  |  | 
COc1ccc(CCNC2CC(=O)N(CCc3ccc(OC)c(OC)c3)C2=O)cc1 (stereo unspecified) | inactive | inactive |  | inactive |  |  | 4.7% [at 17.1 µM, percent relative to cAMP agonist control] | -1.61% [at 30.8 µM] | 8.52% [at 30.8 µM]
CCN1CCN(c2ccc(S(=O)(=O)N3CCCCC3)cc2NC(=O)C(C)Oc2ccc(F)cc2)CC1 (stereo unspecified) | inactive | inactive | inactive | inactive | inactive | inactive |  |  | 
Cc1ccccc1NC1c2ccccc2C(=O)N1Cc1ccco1 (stereo unspecified) | inactive | inactive |  | inactive |  |  | 2.58% [at 17.1 µM, percent relative to cAMP agonist control] | -11.4% [at 30.8 µM] | 17.8% [at 30.8 µM]
COc1cccc(NS(=O)(=O)c2ccc3c(c2)C2C=CCC2C(c2ccc(C(=O)O)cc2)N3)c1 (stereo unspecified) | 9.53 µM (active) | inactive | inactive | inactive | inactive | inactive |  |  | 
c1cncc(-c2nc(NCCCN3CCOCC3)c3c4c(sc3n2)CCC4)c1 | inactive | inactive | inactive | inactive | inactive | inactive |  |  | 
Cc1cc(Br)ccc1-n1[nH]c(C)c(C=Nc2cccc3nsnc23)c1=O | inactive | inactive | inactive | inactive | inactive | inactive |  |  | 
COC(=O)c1cc2occc2n1Cc1cccc(C)c1 | inactive | inactive | inactive | inactive | inactive | inactive |  |  | 
COc1cc(NC(=O)CCc2c(C)nc3c4c(C)cc(C)nc4nn3c2C)cc(OC)c1 | inactive | inactive | inactive | inactive | inactive | inactive |  |  | 
CSCCC(NS(=O)(=O)c1ccc2c(c1)OCCO2)C(=O)N(C)Cc1ccc(F)cc1 (stereo unspecified) | inactive | inactive |  | inactive |  |  | 1.67% [at 17.1 µM, percent relative to cAMP agonist control] | -2.77% [at 30.8 µM] | 5.06% [at 30.8 µM]
CCOC(=O)c1c(-c2ccc(OC)cc2)csc1/N=C/C1=C(O)CCCC1=O | inactive | inactive |  | inactive |  |  | 4.43% [at 17.1 µM, percent relative to cAMP agonist control] | -7.43% [at 30.8 µM] | 11.3% [at 30.8 µM]
Cc1ccc(OCC(=O)OC(C)CN(C)Cc2ccccc2)cc1 (stereo unspecified) | inactive | inactive |  | inactive |  |  | 4.43% [at 17.1 µM, percent relative to cAMP agonist control] | 8.78% [at 30.8 µM] | 10.6% [at 30.8 µM]
CCc1nnc(NS(=O)(=O)c2ccc(NCc3cc(Cl)ccc3O)cc2)s1 | 39.8 µM (active) | inactive |  | inactive |  |  | -0.696% [at 17.1 µM, percent relative to cAMP agonist control] | -8.7% [at 30.8 µM] | 11.7% [at 30.8 µM]
O=C(CCCOc1ccccc1)Nc1ccc(Cl)cn1 | inactive | inactive | inactive | inactive | inactive | inactive |  |  | 
O=C(COc1ccccc1/C=C\c1[nH]c(=O)[nH]c(=O)c1[N+](=O)[O-])Nc1ccccc1 | 10 µM (active) | inactive |  | inactive |  |  | 2.16% [at 17.1 µM, percent relative to cAMP agonist control] | 2.03% [at 30.8 µM] | 7.06% [at 30.8 µM]
O=C(CN(Cc1ccco1)C(=O)c1ccc(Cl)cc1)Nc1c(Cl)cc(Cl)cc1Cl | inactive | inactive | inactive | inactive | inactive | inactive |  |  | 
Cc1[nH][nH]c(=O)c1C(c1ccc(-c2ccc(Cl)c(C(=O)O)c2)o1)c1c(C)[nH][nH]c1=O | inactive | inactive |  | inactive |  | 11.2 µM (active) | 10.1% [at 17.1 µM, percent relative to cAMP agonist control] | 34.9% [at 30.8 µM] | 
